Source: PubChem BioAssay (NCATS)
Records with an inconclusive call do not appear. Activity calls are given as the source filed them. Calls come from the whole dose curve; as a rule, active = well fitted curve in the direction sought with a large enough effect; inconclusive = small, poorly fitted or top-dose-only effect, or effect the other way, or another doubt; inactive = no such curve, though single readings can be large or run the other way.

Test: qHTS Assay for Identification of Small Molecule Agonists for NFkB Signaling Pathway. (AID 624478);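 note: compounds tested together with TNF alpha at its EC50 of 10 pM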
Settings: NFkB pathway reporter cell assay, agonist mode, cells co-stimulated with 10 pM TNF alpha; series mostly up to 46.1 µM
Description: The TNF alpha/NFkB signaling pathway was assayed in NFkB-bla cells (Invitrogen), a ME-180 cervical carcinoma line containing a stably integrated beta-lactamase reporter gene controlled by a NFkB response element. This reporter is induced by TNF alpha at 10 pM EC50 and inhibited by the proteosome inhibitor MG-132 at approximately 100 nM IC50. The assay was screened at the EC50 of TNF alpha activation to identify activators of TNF alpha/NFkB signaling
Cells were trypsinized, washed in assay medium (AM, OPTI MEM with 0.5% fetal bovine serum, 0.1 mM nonessential amino acids, 1 mM sodium pyruvate, 10mM HEPES pH 7.3, 100U/ml penicillin, and 100 ug/ml streptomycin) and plated at 1000 cells/5 uL/well into black clear-bottom 1536 well plates. After an overnight incubation at 37 C and 5% CO2, 23 nL of compound were delivered by a pin tool, 1 uL of TNF alpha (10 pM final concentration in AM) was added and plates were incubated at 37 C for 5 hrs. One uL of LiveBLAzerTM detector mix (Invitrogen) was added, the plates incubated at room temperature for 2 hrs, and fluorescence intensity at 460 and 530 nm emission was measured at 405 nm excitation by an Envision (Perkin Elmer).
With `CC(C)C[C@@H](C(=O)N[C@H](C(=O)OC1CCCC1)c1ccccc1)[C@H](O)C(=O)NO` the outcome was “inactive”.
With `CCc1cc(-c2n[nH]c(C)c2-c2ccc3c(c2)OCCO3)c(O)cc1O` the outcome was “inactive”.
For `CN1C(=O)C(Cc2c[nH]c3ccccc23)NC1=S` (stereo not given), the outcome was “inactive”.
For `Nc1ccc(-c2ccc3ncc4ccc(=O)n(-c5cccc(C(F)(F)F)c5)c4c3c2)cn1`, the outcome was “inactive”.
In the case of `O=C(O)c1ccc(O)c2ncc(N3CCOCC3)cc12`, the outcome is reported as “inactive”.
With `COc1cccc(OC)c1-c1cc(C(=O)NC2(C(=O)O)C3CC4CC(C3)CC2C4)nn1-c1ccnc2cc(Cl)ccc12` (stereo not given) the outcome was “inactive”.
With `CN(C)CCN(C)C(=O)c1ccc(NC(=O)Nc2ccc(-c3nc(N4CCOCC4)c4ccn(CC(F)(F)F)c4n3)cc2)cc1` the outcome was “inactive”.
In the case of `CCCCn1c(=O)n(Cc2ccccc2F)c(=O)c2[nH]c(Cc3ccc(NC(C)=O)cc3)nc21`, the outcome is reported as “inactive”.
For `Cc1csc(-c2nnc(Nc3ccc(Oc4ncccc4-c4ccnc(N)n4)cc3)c3ccccc23)c1`, the outcome was “inactive”.
For `CC(C)(C)c1[nH]cnc1C=c1[nH]c(=O)c(=Cc2ccccc2)[nH]c1=O`, the outcome was “inactive”.
In the case of `O=C1CN2Cc3c(ccc(Cl)c3Cl)N=C2N1`, the outcome is reported as “inactive”.
With `OCCn1cc(-c2ccc3c(c2)CCC3=NO)c(-c2ccncc2)n1` the outcome was “inactive”.
For `CCC=CC[C@H]1C(=O)CC[C@@H]1CC(=O)OC`, the outcome was “inactive”.
In the case of `CC(C)C[C@H](NC(=O)c1cc2ccccc2s1)C(=O)N1CCN(C(=O)[C@H](CO)NS(=O)(=O)c2ccc(Cl)cc2Cl)CC1`, the outcome is reported as “inactive”.
In the case of `Cc1nn(Cc2ccccc2Cl)c(C)c1CN(C)CC(O)COc1ccc(Cl)cc1` (stereo not given), the outcome is reported as “inactive”.
For `COc1ccc2c(c1)CC[C@H]1[C@@H]2CC[C@]2(C)[C@@H](NCCCCCCN3C(=O)C=CC3=O)CC[C@H]12`, the outcome was “inactive”.
With `Cc1c(C(=O)Nc2ccc(N3C[C@@H](C)O[C@@H](C)C3)nc2)cccc1-c1ccc(OC(F)(F)F)cc1` the outcome was “inactive”.
In the case of `Cc1ccc(NC(=O)c2ccc(CN3CCN(C)CC3)cc2)cc1Nc1nc(-c2cccnc2)cs1`, the outcome is reported as “inactive”.
With `COc1cc2c(cc1OC)CC(=O)N(CCCN(C)C[C@H]1Cc3cc(OC)c(OC)cc31)CC2` the outcome was “inactive”.
In the case of `COC(=O)Nc1ccc(-c2nc(N3CCOCC3)c3cnn(C4CCN(C(=O)OC)CC4)c3n2)cc1`, the outcome is reported as “inactive”.
With `Cc1ccc(C(=O)N(CCCN)[C@@H](c2nc3cc(Cl)ccc3c(=O)n2Cc2ccccc2)C(C)C)cc1` the outcome was “inactive”.
For `CC(=O)Nc1cccc(-n2c(=O)n(C3CC3)c(=O)c3c(Nc4ccc(I)cc4F)n(C)c(=O)c(C)c32)c1`, the outcome was “inactive”.
With `CN(C)CCCNC(=O)c1ccc(-c2cc(O)c3ncccc3c2)cc1` the outcome was “inactive”.
With `CC1=C[C@@H]2[C@@H]([C@@H](O)C[C@@]3(C)[C@H]2C[C@@H](C)[C@]3(O)C(=O)CO)[C@@]2(C)Cc3cnn(-c4ccccc4)c3C=C12` the outcome was “inactive”.
For `C[C@@H](O[C@H]1OCCN(Cc2n[nH]c(=O)[nH]2)[C@@H]1c1ccc(F)cc1)c1cc(C(F)(F)F)cc(C(F)(F)F)c1`, the outcome was “inactive”.
In the case of `CCNC(=O)c1noc(-c2cc(C(C)C)c(O)cc2O)c1-c1ccc(CN2CCOCC2)cc1`, the outcome is reported as “inactive”.
In the case of `O=C1C(CCC(O)c2ccc(F)cc2)C(c2ccc(O)cc2)N1c1ccc(F)cc1` (stereo not given), the outcome is reported as “inactive”.
For `CC(C)Oc1cc(Nc2nc(N[C@@H](C)c3ccc(F)cn3)ncc2Cl)[nH]n1`, the outcome was “inactive”.
For `O=C(Nc1cccc(Cl)c1)Nc1ncc(CCNc2ncnc3ccsc23)s1`, the outcome was “inactive”.
With `CCC(=O)N1CCN(c2ccc(-n3c(=O)ccc4cnc5ccc(-c6cnc7ccccc7c6)cc5c43)cc2C(F)(F)F)CC1` the outcome was “inactive”.
With `COc1nc(C)cnc1NS(=O)(=O)c1cccnc1-c1ccc(-c2nnco2)cc1` the outcome was “inactive”.
With `COc1c(C)cnc(Cn2cnc3c(Cl)nc(N)nc32)c1C` the outcome was “inactive”.
For `O=C(Nc1ccc(OC(F)(F)F)cc1)c1sccc1NCc1ccnc2ccccc12`, the outcome was “inactive”.
In the case of `Cc1cccc(Nc2nc(N[C@@H]3CCCC[C@H]3N)ncc2C(N)=O)c1`, the outcome is reported as “inactive”.
In the case of `CCCCCCCCCCCCCC(=O)N[C@H](CO)[C@H](O)c1ccc([N+](=O)[O-])cc1`, the outcome is reported as “inactive”.
In the case of `NC(=O)c1ccc(N(C(N)=O)c2c(F)cccc2F)nc1-c1ccc(F)cc1F`, the outcome is reported as “inactive”.
In the case of `CCCCOCCOc1nc(-c2ccc(C(=O)O)c(F)c2)sc1C`, the outcome is reported as “inactive”.
In the case of `CC(O)=C(C#N)C(=O)Nc1ccc(C(F)(F)F)cc1`, the outcome is reported as “inactive”.
In the case of `CCN(CC)CCCCNc1nc2cc(Cl)c(Cl)cc2nc1-c1ccc(-c2cccs2)s1`, the outcome is reported as “inactive”.
With `CC(=O)NCCC(=O)N[C@@H](CCC(N)=O)C(=O)N[C@@H](CO)C(=O)N[C@@H](CCC(N)=O)C(=O)N[C@@H](CCC(N)=O)C(=O)N[C@H](C(=O)N[C@@H](Cc1ccccc1)C(=O)N[C@]1(C)CCCCCCC=CCCC[C@@](C)(C(=O)N[C@@H](CCC(N)=O)C(=O)N[C@@H](CC(N)=O)C(N)=O)NC(=O)[C@H](CC(C)C)NC(=O)[C@H](CC(C)C)NC(=O)[C@@H](CCCNC(=N)N)NC(=O)[C@H](Cc2c[nH]c3ccccc23)NC(=O)[C@H](CC(C)C)NC(=O)[C@H](CC(N)=O)NC1=O)[C@H](C)O` the outcome was “inactive”.
